Screening results from PubChem.
A selection: hits, their analogues and other compounds. The true share with any hit is near 4.1%.
PTK2B oligo ant – antagonists of human Pyk2 oligomerization. Q14289. Q293 cells, Pyk2 FERM NanoBiT luminescence; stronger effect = lower value. z-score (the deposit names both 25 µM and 10 µM). 99,000 compounds, 0.83% hits. AID 1347419;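 active = Z-score of -3 or lower, scaled per plate to the spread of control and sample wells; inactive = z-score above -3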;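 also: negative z-score means lost luminescence so less FERM oligomerization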
MRP1 act – activators of MRP-1; H69AR cells + doxorubicin, viability rescue, CellTiter-Glo; viability increase, % at 10 µM; 140,000 compounds, 0.61% hits; AID 799;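 active = viability gain under doxorubicin at or above a set limit, the compound median plus 3 SD, cut at about 4.7% in these data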;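 also: MRP-1 overexpressing cells given doxorubicin 25 µM after compound pretreatment; 18-22 h compound pretreatment then 72 h with doxorubicin before readout; 0% = doxorubicin-only wells and 100% = vehicle-treated cells without doxorubicin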
MRP resist rev – compounds reversing MRP-mediated drug resistance; differential viability (reversal), % at 10 µM; H69AR cells + 2 uM doxorubicin, CellTiter-Glo, 72 h; 85,000 compounds, 0.04% hits;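 active = viability drop by adding the cancer drug above about 55%, with treated viability meeting a 40% cutoff, limit read from the data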;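 also: viability without doxorubicin minus viability with 2 µM doxorubicin for each compound; larger differential means the compound sensitizes cells more to doxorubicin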
Mac1 fbg enh – enhancers of human CD11b/CD18 binding to fibrinogen; AID 1499; K562 CD11b/CD18 adhesion to fibrinogen, ATPlite luminescence; 93,000 compounds, 0.07% hits; P05107+P11215; activation, % at 10 µM;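 active = 10 µM primary screen giving 50% or more activity, confirmed by 40% or more on retest at that dose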
CD11b adhes inh – inhibitors of human CD11b/CD18 binding to fibrinogen; P05107+P11215; K562 CD11b/CD18 adhesion to fibrinogen, ATPlite luminescence; Mn2+ added to activate the integrin; inhibition, % at 10 µM; 93,000 compounds, 0.54% hits; AID 1497;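 active = primary inhibition of 50% or more at 10 µM, then 40% or more on retest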
Cav3 T inh – blocks human Cav3.2 T-type calcium channel | O95180 | B-score at 10 µM | 100,000 compounds, 4% hits | Cav3.2-expressing cells, Fluo-4 calcium fluorescence FDSS; stronger effect = lower value;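 active = single-dose well whose peak fluorescence ratio is a statistical outlier from its plate by either plate-standardised score or position-corrected B-score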
An asterisk follows results filed as active.

`O=C(c1ccccn1)N1N=C2/C(=C/c3ccccc3)CCCC2C1c1ccccc1` (stereo unspecified) gave MRP1 act -2.
For COC1=CC(=O)C(O)=C(CCCCCCC/C=C/CCCCCCCC2=C(O)C(=O)C=C(OC)C2=O)C1=O the results were Cav3 T inh -5.2*.
For O=C(NNc1ccccc1[N+](=O)[O-])Nc1ccc(Cl)c(Cl)c1 the results were MRP1 act -4.
Screening O=C(Nc1nc(-c2ccc(S(=O)(=O)N3CCCC3)cc2)cs1)c1cccs1 returned PTK2B oligo ant -3.2*, MRP1 act -3, MRP resist rev -3, Mac1 fbg enh 0, CD11b adhes inh 53 and Cav3 T inh -0.044.
Screening COCc1cc(C)nc(NCCc2ccccc2)c1C#N returned PTK2B oligo ant -0.41, MRP1 act -5, MRP resist rev 11, Mac1 fbg enh 4, CD11b adhes inh -9 and Cav3 T inh -0.33.
CC(=O)NN1C(=O)/C(=C\c2ccccc2)SC1=S was read as PTK2B oligo ant 0.31, MRP1 act 4 and Cav3 T inh 1.1.
Screening CS(=O)(=O)N1CCN(c2ccccc2NC(=O)CSc2ccc(Cl)cc2)CC1 returned PTK2B oligo ant -0.62, MRP1 act -4, MRP resist rev 9, Mac1 fbg enh 6, CD11b adhes inh 7 and Cav3 T inh -4*.
`CC1CCN(S(=O)(=O)c2cccc(C(=O)NCc3cccs3)c2)CC1` gave PTK2B oligo ant 1.4, MRP1 act 1, MRP resist rev 8, Mac1 fbg enh 1, CD11b adhes inh 0 and Cav3 T inh -7.3*.
For Cn1c(-c2ccccc2)cnc1SCc1nc2ccccc2c(=O)[nH]1 the results were PTK2B oligo ant 0.34, MRP1 act -1, MRP resist rev 4, Mac1 fbg enh 0, CD11b adhes inh -17 and Cav3 T inh 0.64.
`CNC(=S)Nc1ccc(C)cc1` gave MRP1 act 11*.
Screening CC(CN(C)Cc1ccccc1)OC(=O)c1cccc(F)c1 (stereo unspecified) returned MRP1 act -1.
`COC(=O)c1nn(-c2ccccc2)c(-c2ccccc2)c1C(=O)c1ccccc1` gave PTK2B oligo ant -3.3*, MRP1 act -3 and Cav3 T inh -7.8*.
Screening CCN(CC)S(=O)(=O)c1cc(C(=O)Nc2ccc(Cl)cn2)ccc1C returned PTK2B oligo ant -1.8, MRP1 act 1, MRP resist rev -2, Mac1 fbg enh 0, CD11b adhes inh 14 and Cav3 T inh -4.3*.
Cc1onc(-c2c(Cl)cccc2Cl)c1C(=O)N/N=C(\N)COc1ccc(Cl)cc1 was read as PTK2B oligo ant 0.96, MRP1 act -2, Mac1 fbg enh 5, CD11b adhes inh -2 and Cav3 T inh -5*.
`CC1CN=C(N(Cc2ccccc2)C(=O)Nc2ccccc2)S1` (stereo unspecified) gave PTK2B oligo ant -0.01, MRP1 act -1, MRP resist rev -5, Mac1 fbg enh 2, CD11b adhes inh -3 and Cav3 T inh -8.4*.
`CC(=O)Nc1nc2ccc(C(=O)NC3CCCCC3)cc2s1` gave PTK2B oligo ant 0.65, MRP1 act -5, MRP resist rev -16 and Cav3 T inh -0.07.
For CCOC(=O)CSc1nc(Nc2ccc3c(c2)OCO3)c2ccccc2n1 the results were PTK2B oligo ant -3*, MRP1 act 1, MRP resist rev -6, Mac1 fbg enh 0, CD11b adhes inh -14 and Cav3 T inh -1.3.
For Cc1cc(C)cc(CSCC(=O)N/N=C/c2ccc(OCC(=O)NCc3ccco3)cc2)c1 the results were PTK2B oligo ant -3.1*, MRP1 act -4 and Cav3 T inh 0.33.
Screening c1ccc2c(N3CCCCC3)ncnc2c1 returned PTK2B oligo ant 0.35, MRP1 act -3, MRP resist rev -11, Mac1 fbg enh -4, CD11b adhes inh 6 and Cav3 T inh 0.49.
For CCCCOc1cccc(C(=O)NNC(=S)NC2CCCCC2)c1 the results were PTK2B oligo ant 0.19, MRP1 act -4 and Cav3 T inh -5.8*.
CCCN(CCC)S(=O)(=O)c1ccc(C(=O)O)cc1 was read as MRP1 act -1 and MRP resist rev -7.
Screening O=C1c2ccccc2-c2nc3ncnn3c(-c3ccccc3Cl)c21 returned MRP1 act -2, MRP resist rev -9, Mac1 fbg enh -2, CD11b adhes inh 0 and Cav3 T inh 1.4.
For O=C(NC1(C(F)(F)F)NC(=O)N(Cc2ccco2)C1=O)c1cccnc1 (stereo unspecified) the results were PTK2B oligo ant 0.74, MRP1 act -2, MRP resist rev 9, Mac1 fbg enh 1, CD11b adhes inh -18 and Cav3 T inh 0.21.
Screening COc1ccc(C2(C(=O)Nc3ccc(S(=O)(=O)Nc4nc(C)cc(C)n4)cc3)CCCC2)cc1OC returned MRP1 act 0, Mac1 fbg enh 1 and CD11b adhes inh 8.
CCc1cccc(CC)c1NC(=O)COC(=O)Cc1ccsc1 was read as MRP1 act 3, Mac1 fbg enh 2 and CD11b adhes inh 6.
C/C(N)=C(/C#N)C(=O)CSc1nc(C2CCCCC2)n(-c2ccccc2)n1 was read as PTK2B oligo ant -1.8, MRP1 act -2, MRP resist rev -13, Mac1 fbg enh -2, CD11b adhes inh 13 and Cav3 T inh -5.1*.
`O=C(COc1ccc(Cl)cc1Cl)N1CCCN(C(=O)COc2ccc(Cl)cc2Cl)CC1` gave PTK2B oligo ant 0.43, MRP1 act -3, Mac1 fbg enh 0, CD11b adhes inh -39 and Cav3 T inh -4.6*.
For Cc1cc(C)n(-c2ccc(C(=O)OCc3nnc(-c4ccccc4)o3)cc2)n1 the results were PTK2B oligo ant -0.51, MRP1 act 0, MRP resist rev -7, Mac1 fbg enh -1, CD11b adhes inh -21 and Cav3 T inh -0.67.
